We go through 54 compounds from PubChem BioAssay AID1379 (National Center for Advancing Translational Sciences (NCATS), 2008).

The structures appear in SMILES notation. Out of some 200,000 compounds screened, about 560 (0.28%) were called active. The full list was thinned out, with actives kept by preference. A number with no mark means an inactive call. Calls follow the shape of the dose curve; as a rule, active = well fitted inhibition curve with a large enough effect; inconclusive = small, poorly fitted or top-dose-only effect; inactive = flat fitted curve, though single readings scatter.
% is scaled to controls: 0 for no effect and ±100 for the full control effect; potency is read from the fitted curve at half-maximal effect.

The target of the assay is Luciferin 4-monooxygenase (Photuris pensylvanica) (UniProt Q27757). As to the kind of experiment: Counterscreen for Luciferase (Kinase-Glo TM) Inhibition. Also: nearly all actives have a fitted effect of over 60% in size. As to conditions: ATP luminescence, 8 min; series mostly up to 38.3 µM; activity change, negative = inhibition: at the top concentration. The protocol:
NCGC Assay Overview: NIH Molecular Libraries Screening Centers Network [MLSCN] NIH Chemical Genomics Center [NCGC] MLSCN Grant: None Luciferase (Kinase-Glo, Promega Corporation) was assayed for its ability to generate light using ATP and luciferin as substrates. The ATP concentration in the assay (10 uM) was within the linear range of enzyme activity for the assay conditions used.
NCGC Assay Protocol Summary: Four uL of substrate mix (final concentration, 50 mM imidazole pH 7.2, 50 mM KCl, 7 mM MgCl2, 10 uM ATP, 0.01% Tween 20, 0.05% BSA) was dispensed into white 1536 well plates. Twenty-three nL of compound was delivered by a pin tool and 2 uL of luciferase detection mix (Kinase-Glo, Promega)) was added. Following 8-minute incubation at ambient temperature, luminescence was measured by a ViewLux (Perkin Elmer) at 5 seconds exposure/plate.
As for `c1csc(-c2nc(-c3ccncc3)no2)c1`, the “activity change, negative = inhibition” value was -13.5%. On to `Brc1ccc2nc(N3CCCC3)sc2c1`, for which the “activity change, negative = inhibition” value was -10.5%.

With `CC/C=C\C/C=C\C/C=C\C/C=C\C/C=C\C/C=C\CCC(=O)NCCc1ccc(O)c(O)c1`, the “activity change, negative = inhibition” value is 0.167%. In the case of `CC(=NCc1ccco1)c1c(C(F)(F)F)[nH]n(-c2nc3ccccc3s2)c1=O`, the Potency is 8.91 µM (active).

For the compound `CCOc1cc(NC(=O)c2ccccn2)c(OCC)cc1NC(=O)c1ccc(OC)cc1`, the “activity change, negative = inhibition” value is -0.562%.

Consider `COc1ccc(Cc2nc(-c3ccccn3)no2)cc1OC`, for which the “activity change, negative = inhibition” value is 1.94%.

For `C[C@H]1Cc2c(COc3ccccc3)nc3c(c2CO1)CN(C(=O)Nc1cccc(C#N)c1)CC3`, the activity change, negative = inhibition was -0.91% [at 7.66 µM]. Turning to `COc1cccc([C@@H]2Oc3ccc(Br)cc3C(=O)[C@H]2OC(=O)NCc2ccc3c(c2)OCO3)c1`, the “activity change, negative = inhibition” value was 0.893%. For the compound `COc1ccc(OC)c(N=Cc2c(O)[nH]c3ccccc23)c1`, the “activity change, negative = inhibition” value is -1.78%. Consider `Cc1ccc(-c2nc3ccccc3[nH]2)cc1N`, for which the Potency was 6.31 µM (active). With `COc1cccc(CC(=O)N2CCc3nc(COc4ccccc4)c4c(c3C2)CO[C@@H](C)C4)c1`, the activity change, negative = inhibition is -3.82% [at 7.66 µM].

For `COc1ccc(C2=NOC3(CC(=O)N(c4ccc(C)cc4)C3=O)C2)cc1` (centres undefined), the “activity change, negative = inhibition” value is -2.28%. Turning to `COc1ccc(-c2csc(Nc3ccccn3)n2)cc1`, the “activity change, negative = inhibition” value is -10.1%. For `Cc1ccc(C(=O)CNc2ccc(F)cc2)cc1`, the “activity change, negative = inhibition” value is 0.448%. Still for that read-out and setting: the same measure for `COC(=O)C1=C(C(=O)OC)[C@@H]2N(C)c3ccccc3[C@@]23C[C@@H](C(=O)OC)N(S(=O)(=O)c2ccc(Br)cc2)C3=N1`: -4.44% [at 7.66 µM]; for `CC(=O)CC(c1ccccc1)C1C(=O)Oc2ccccc2C1=O` (centres undefined): 3.02% [at 39.9 µM]; for `C/C(Nc1ccc2oc(=O)ccc2c1)=C1/C(=O)CC2[C@@H]1C2(C)C` (some centres undefined): -0.876%. As for `C/C=C(\C)C(=O)OC1C(OC(=O)C2(C)OC2C)c2cc3ccc(=O)oc3cc2OC1(C)C` (centres undefined), the “activity change, negative = inhibition” value is 0.763%.

For `COCCN1C(=O)N[C@@H](CCc2ccccc2)[C@H](C(C)=O)[C@H]1C`, the “activity change, negative = inhibition” value was -8.66% [at 7.66 µM]. Still for that read-out and setting: the same measure for `CCN1C(=O)N[C@@H](CCc2ccccc2)C(C(=O)OC)=C1C`: 0.314% [at 7.66 µM]; for `C=CC1(C)CC(=O)C2(O)C(C)(O1)C(OC(C)=O)C(O)C1C(C)(C)CCC(O)C12C` (centres undefined): “inactive”.

For `CCOC(=O)C1=C(C)c2ccccc2OC1(C)C(=O)OCC` (centres undefined), the activity change, negative = inhibition was -1.26% [at 39.9 µM]. For `c1ccc2[nH]c(-c3nc4ccccc4[nH]3)nc2c1`, the Potency is 11.2 µM (active). Consider `O=C1/C(=C/c2cccs2)CCc2ccccc21`, for which the Potency is 11.2 µM (active).

For the compound `OC[C@H]1O[C@@H](n2cnc3c(N[C@H]4CC5CCC4C5)ncnc32)[C@H](O)[C@@H]1O` (some centres undefined), the “activity change, negative = inhibition” value was -1.73%. Turning to `COc1ccc(-c2nc3c(c4c2C[C@H](c2ccccc2)OC4)CN(S(=O)(=O)c2c(C)noc2C)CC3)c(C)c1`, the “activity change, negative = inhibition” value is -5.25% [at 7.66 µM].

As to `Cc1cccc(N=C2NN=C(c3c[nH]c4ccccc34)CS2)c1`, the “activity change, negative = inhibition” value was 0.767%.

As to `CC[C@@]12C=C(/C=C/c3ccccc3)[C@](CC)(C1)[C@H](c1ccccc1)CC2=O`, the “activity change, negative = inhibition” value is 0.444%. For `COC(=O)N/N=C/c1ccc(/C=N/NC(=O)OC)cc1`, the “activity change, negative = inhibition” value is -2.49%.

Turning to `COc1ccc(Br)cc1C(=O)NC(=S)Nc1cc(-c2nc3ccccc3[nH]2)ccc1C`, the “activity change, negative = inhibition” value was -2.2%. As to `COc1cccc([C@@H]2Oc3ccc(Br)cc3C(=O)[C@H]2OC(=O)NCCc2ccc(OC)c(OC)c2)c1`, the “activity change, negative = inhibition” value was -1.05%. Same read-out and setting: the same measure for `COC(=O)CCCC1=CC2=CC(=O)C(C)(OC(=O)c3cccs3)C(=O)C2=CN1CC(C)C` (centres undefined): -3.18% [at 7.66 µM]. Still for that read-out and setting: the same measure for `OC[C@H]1O[C@@H](n2cnc3c(NC4CCCC4)ncnc32)[C@H](O)[C@H]1O`: -4.96%; for `CC(C)C1=CC2=CC[C@H]3[C@](C)(C(=O)O)CCC[C@]3(C)C2CC1` (some centres undefined): -0.415%. In the case of `Cn1c(=O)n(C)c2cc(C(=O)Nc3ccc4c(c3)OCO4)ccc21`, the “activity change, negative = inhibition” value was 0.19%. The same measure, in the same setting: the same measure for `Cc1ccsc1C(=O)OCC(=O)c1cc2ccccc2o1`: 1.49%; for `S=C(NCCCc1cnc[nH]1)NCCCN(Cc1ccc(Cl)c(Cl)c1)c1ccc(Br)cn1`: 2.07% [at 39.9 µM]. Consider `O=C(Oc1ccc(-c2nc(-c3ccccn3)no2)cc1)c1ccccc1`, for which the Potency was 4.47 µM (active). As to `C=C(C(C)=O)C(O)c1cccs1` (centres undefined), the “activity change, negative = inhibition” value was 2.74%.

As for `Cn1c(-c2ccco2)nc2cc3ccccc3cc21`, the Potency is 12.6 µM (active). With `COC1(C2=NCCN2)COc2ccccc2O1` (centres undefined), the “activity change, negative = inhibition” value is -1.93%. On the same count and under the same terms, the same measure for `CC(=O)/C(C)=N/O`: -3.88%; for `COC(=O)C1=C(C(=O)OC)[C@@H]2N(Cc3ccccc3)c3ccccc3[C@@]23C[C@@H](C(=O)OC)N(S(=O)(=O)c2ccc(C(F)(F)F)cc2)C3=N1`: -5.51% [at 7.66 µM]. Same read-out and setting: for `COc1ccc2c(c1)O[C@@H](c1ccc3c(c1)OCO3)[C@H](OC(=O)NCc1ccco1)C2=O` the value was 2.74%; for `C=CCN1c2ccccc2[C@]23C[C@@H](C(=O)OC)N(S(=O)(=O)c4ccc([N+](=O)[O-])cc4)C2=NC(C(=O)OC)=C(C(=O)OC)[C@H]13`, -1.89% [at 7.66 µM].

Take `O=C(Oc1ccccc1)c1ccc2nccnc2c1`: the “activity change, negative = inhibition” value is 5.55%. Take `COc1ccc(C2=Nc3cc(C)ccc3OC2)cc1`: the Potency was 8.91 µM (active). Take `COC/C=C/C1=CC2=CC(=O)C(C)(OC(=O)CCC(=O)OC)C(=O)C2=CO1` (centres undefined): the “activity change, negative = inhibition” value was -2.02%. Still for that read-out and setting: for `O=C1OCCN1C(=O)[C@H]1[C@H](c2ccc(F)cc2)C(c2ccccc2)=NN1c1ccc(Br)cc1` the value was 2.64% [at 39.9 µM]; for `CC1=C2[C@@H](O)[C@H]([C@@H](C)C(=O)NCCC(C)C)CC[C@@]2(C)C=CC1=O`, -3.8%; for `Cc1ccc(-c2nc3ccccc3[nH]2)cc1NC(=O)c1sc2ccccc2c1Cl`, -4.49%. With `COc1ccc2nc(Nc3nc(-c4cc5ccccc5oc4=O)cs3)sc2c1`, the “activity change, negative = inhibition” value is -3.49%. Turning to `Cc1ccc(NC(=O)O[C@@H]2C(=O)c3cc(Br)ccc3O[C@H]2c2ccc3c(c2)OCO3)cc1Br`, the “activity change, negative = inhibition” value was 0.235%. In the case of `COC(=O)C1=C(C(=O)OC)[C@@H]2N(C)c3ccccc3[C@@]23C[C@@H](C(=O)OC)N(S(=O)(=O)c2cccs2)C3=N1`, the activity change, negative = inhibition is -6.85% [at 7.66 µM].
